How the values were obtained:
Assay in all cases: PBM binding z-score (relative to random genomic background probes); higher = stronger binding; sequences stand for … in GC…GCGATTGACAGCGTAGAATGAAGG
[1] = test system: FXR:RXRa (NR concentration 270 nM, RXRa partner concentration 90 nM)
Summary of the method: (§1)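 Random background probes are the reference for binding z-scores. These scores derive from regression-normalized fluorescence on custom Agilent 4×180K protein-binding microarrays incubated 1 h with ligand-free nuclear receptor dimers. Binding was detected with antibodies against each partner (one per run).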

[2] = test system: LXRa:RXRa (NR concentration 270 nM, RXRa partner concentration 90 nM)
Summary of the method: as §1

[3] = test system: LXRa homodimer (NR concentration 270 nM)
Summary of the method: as §1

[4] = test system: LXRb:RXRa (NR concentration 270 nM, RXRa partner concentration 90 nM)
Summary of the method: as §1

[5] = test system: LXRb homodimer (NR concentration 270 nM)
Summary of the method: as §1

[6] = test system: PPARa:RXRa (NR concentration 270 nM, RXRa partner concentration 90 nM)
Summary of the method: as §1

[7] = test system: PPARg:RXRa (NR concentration 180 nM, RXRa partner concentration 90 nM)
Summary of the method: as §1

[8] = test system: PPARg:RXRa 270nM:90nM, anti-RXR (NR concentration 270 nM, RXRa partner concentration 90 nM)
Summary of the method: as §1

[9] = test system: PPARg:RXRa 30nM:10nM, anti-RXR (NR concentration 30 nM, RXRa partner concentration 10 nM)
Summary of the method: as §1

[10] = test system: PPARg:RXRa 90nM:30nM, anti-RXR (NR concentration 90 nM, RXRa partner concentration 30 nM)
Summary of the method: as §1

[11] = test system: PPARg:RXRa DBDmut IVT, anti-RXR (DBD mutation: RXRa K156A/R161A, NR concentration 270 nM, RXRa partner concentration 90 nM)
Summary of the method: as §1

[12] = test system: PPARg:RXRa IVT, anti-PPARg (NR concentration 270 nM, RXRa partner concentration 90 nM)
Summary of the method: as §1

[13] = test system: PPARg DBDmut:RXRa IVT, anti-PPARg (DBD mutation: PPARg1 K132A/R137A, NR concentration 270 nM, RXRa partner concentration 90 nM)
Summary of the method: as §1

[14] = test system: PPARg DBDmut IVT, anti-PPARg (DBD mutation: PPARg1 K132A/R137A, NR concentration 270 nM)
Summary of the method: as §1

[15] = test system: PPARg homodimer (NR concentration 180 nM)
Summary of the method: as §1

[16] = test system: PXR:RXRa (NR concentration 270 nM, RXRa partner concentration 90 nM)
Summary of the method: as §1

[17] = test system: PXR homodimer (NR concentration 270 nM)
Summary of the method: as §1

[18] = test system: RARa:RXR (NR concentration 270 nM, RXRa partner concentration 90 nM)
Summary of the method: as §1

[19] = test system: RARa homodimer (NR concentration 270 nM)
Summary of the method: as §1

[20] = test system: RARb:RXRa (NR concentration 270 nM, RXRa partner concentration 90 nM)
Summary of the method: as §1

Row | Sequence | PBM binding z-score [1] | PBM binding z-score [2] | PBM binding z-score [3] | PBM binding z-score [4] | PBM binding z-score [5] | PBM binding z-score [6] | PBM binding z-score [7] | PBM binding z-score [8] | PBM binding z-score [9] | PBM binding z-score [10] | PBM binding z-score [11] | PBM binding z-score [12] | PBM binding z-score [13] | PBM binding z-score [14] | PBM binding z-score [15] | PBM binding z-score [16] | PBM binding z-score [17] | PBM binding z-score [18] | PBM binding z-score [19] | PBM binding z-score [20]
1 | CGTCCAACGTCAAAGGTCAGTGAAGAGATGACGG | 2.97 | 3.2 | 0.576 | 2.94 | 0.0829 | 4.04 | 3.28 | 4.92 | 2.64 | 4.72 | -0.294 | 1.63 | -0.376 | -0.0246 | 3.55 | 3.58 | 0.376 | 5.04 | 1.79 | 4.24
2 | CGTGCAAGGTCATAGGAGGTCAGTGAAGACAGAT | 7.84 | 7.38 | 4.92 | 6.31 | 1.2 | 5.98 | 6.01 | 6.37 | 2.92 | 5.01 | 3.54 | 4.74 | 1.77 | -0.0772 | 4.07 | 7.21 | 4.19 | 6.63 | 2 | 5.41
3 | CCTAGCAGGGCAATCTGGGTCACTCAAGGCTTGA | 0.679 | 2.4 | -0.398 | 0.85 | -0.611 | 2.99 | 2.72 | 2.62 | 0.319 | 1.75 | 4.48 | 5.72 | -0.465 | -0.641 | 0.648 | 1.65 | -0.451 | 1.89 | -0.799 | 2.06
4 | TAACCTAGGTCATTCAGGGGCCAGTATAGAAAGC | 5.52 | 5.3 | 3.1 | 3.98 | 2.09 | 4.46 | 3.45 | 4.12 | 1.61 | 3.03 | 3.77 | 4.77 | 0.824 | 0.744 | 2.96 | 3.09 | 0.651 | 4.06 | 0.531 | 4.33
5 | CAAACTAGGTCACGAAAGGTTAAAGTCGAATGAC | 5.89 | 7.18 | 3.46 | 5.5 | 0.758 | 6.04 | 9.67 | 7.92 | 5.98 | 8.04 | 8.39 | 9.07 | 2.59 | 1.97 | 3.32 | 5.8 | 0.579 | 5.4 | 1.18 | 5.01
6 | CTACCAAGGTGAACAAGGTCGTTCATTACTATTC | 2.27 | 3.01 | 1.12 | 2.9 | 0.239 | 3.12 | 1.29 | 1.56 | 0.212 | 0.958 | 4.04 | 2.99 | 0.407 | 0.669 | 1.03 | 3.55 | 3.05 | 2.7 | 0.251 | 2.38
7 | GCTTGAAGATCAAGGTTAAGAAAGACTAAGCTAA | 0.0422 | 0.502 | -0.466 | 0.434 | -0.944 | 1.44 | 0.0751 | 0.707 | 0.116 | 0.552 | -0.184 | -0.042 | 0.0638 | -0.723 | -0.0355 | 0.112 | -0.655 | 0.675 | -0.598 | 0.778
8 | GGAACGAGGGCAAGGTGATAGCAGAGTTTGATGG | 0.873 | 0.623 | -0.0759 | 0.183 | -0.496 | 1.74 | 1.76 | 1.89 | 0.199 | 1.19 | 3.43 | 3.26 | -0.452 | -0.737 | 0.922 | 0.851 | 1.06 | 0.793 | 0.23 | 2.78
9 | ACTCGCAGGCCAAGGGTCACTCAAGATTAGTCCG | 2.83 | 3.23 | 0.261 | 2.88 | -0.377 | 4.4 | 5.6 | 6.01 | 4.12 | 5.92 | 0.79 | 2.88 | -0.175 | 0.18 | 2.03 | 3.45 | -0.231 | 4.23 | 0.673 | 3.6
10 | TCTTATAGGTAAAGGTGAAAGTCGAACGATATGA | 1.15 | 1.59 | 0.00548 | 1.58 | 0.488 | 3.27 | 3.38 | 4.4 | 4.42 | 4.81 | 3.92 | 3.7 | 2 | 1.77 | 1.61 | 1.11 | 0.648 | 1.96 | 1.18 | 2.21
11 | CGACCAAGGTCATAGGAGGTCAGTGAAGACAGAT | 7.7 | 7.58 | 4.51 | 5.89 | 0.466 | 5.7 | 6.04 | 5.91 | 2.45 | 4.68 | 3.37 | 4.52 | 0.399 | -0.258 | 5.37 | 6.88 | 4.39 | 6.18 | 2.16 | 5.22
12 | CCTACTGGGCCAAGGTCAATGATCAGTCAAAGCA | 2.52 | 2.33 | 0.441 | 2.32 | -0.518 | 3.85 | 4.03 | 4.33 | 2.07 | 3.39 | 3.63 | 4.57 | -0.437 | -1.01 | 1.4 | 2.51 | 0.323 | 2.81 | 0.147 | 3.27
13 | TAGCCTAGGTCATTGGGCCAGTCTAGTACGCATC | 3.99 | 3.21 | 0.181 | 1.78 | 0.0728 | 3.41 | 3.3 | 3.25 | 0.536 | 2.3 | 2.31 | 3.52 | -0.286 | -0.617 | 1.58 | 1.19 | -0.0454 | 1.82 | -0.767 | 3.53
14 | TCTTGTAGACCAAAGGTTAAGAAAGCCGAAGCCT | 1.29 | 1.9 | -0.151 | 1.82 | -0.338 | 4.78 | 8.36 | 8.52 | 8.06 | 9.8 | 2.06 | 3.9 | 0.87 | 0.749 | 0.811 | 1.58 | -0.8 | 2.39 | -0.178 | 2.03

— the supplement of paper PMC6555819
